About 13,000 (27%) of roughly 48,000 compounds showed an effect of 50% or more. This is one part of the list.
system: Wolbachia pipientis; experiment: Anti-Wolbachia Cell-Based Screen; format: functional; design: scale not given: in the data most compounds retested in dose-response had high values; conditions: 5 µM

SMILES | Percent Effect [%]
COCCN1CC(O)CN(C(=O)c2cccc(C(F)(F)F)c2)CC1=O (stereo not drawn) | 96.14
CS(=O)(=O)CCCOc1cccc(-n2cccn2)c1 | -22.07
O=C(CCN1CCc2c(ncn2C2CC2)C1)NC1CCCC1 | 116.5
CN[C@@H]1CCC[C@@H](Oc2ccccc2Oc2ccc(C)cc2)[C@@H]1O | 109.8
Cc1cnn(CC2CN(CCCc3nc4ccccc4o3)CCO2)c1 (stereo not drawn) | 130.7
Cc1cc(C)c2nc(CN3CCC(CN)C3)cc(O)c2c1 (stereo not drawn) | -17.01
CC(=O)NCCNC(=O)CNC1CCCN(c2ccc(C)nn2)C1 (stereo not drawn) | 88.86
CC(=O)N[C@@H]1CN(C(=O)c2csc(C(C)C)n2)C[C@H]1C(C)C | -24.56
COc1ccc(C(O)CNc2c(C#N)c(=O)n(C)c(=O)n2C)cc1 (stereo not drawn) | -9.845
COc1cc(N2CCC3(CCN(Cc4cccnc4)C3=O)C2)ncn1 (stereo not drawn) | 116
Cc1ccc2cc(CNCCCN3CCOCC3)c(=O)[nH]c2c1 | -6.489
CC(C)c1cc(NC(=O)c2ccc(NC3CC3)nc2)[nH]n1 | -1.016
Cc1ccc2cc(C(=O)N3CCN(S(C)(=O)=O)CC3)[nH]c2c1 | -2.597
NC(=O)c1cnn2c(C3CCCN(C4CCOCC4)C3)ccnc12 (stereo not drawn) | 143.8
CS(=O)(=O)Cc1nc(CN2CCC(C(F)(F)F)CC2)cs1 | -5.539
O=C1NCCCC1NC(=O)C1(c2cccc(Cl)c2)CCC1 (stereo not drawn) | -14.19
CO[C@H]1CCN(S(=O)(=O)c2cccs2)[C@H]1Cc1ccncc1 | -16.22
Cc1ccc(N2CC[C@@]3(O)CCN(S(C)(=O)=O)C[C@H]3C2)nn1 | -14.46
Cn1cc(CN2C[C@H]3CCC[C@@]3(COCC3CC3)C2)cn1.O=C(O)C(F)(F)F | 101.6
COc1cc(OC)cc(C2(O)CCN(Cc3nc(C)c(C)o3)CC2)c1 | -6.043
CCN(CC)c1ccc(C(=O)N(C)Cc2c(C)noc2C)cn1 | 3.136
O=C(Cc1cccs1)N1C[C@@H]2CC[C@H](C1)N(Cc1ccccn1)C2=O | 15.92
CN(CCn1ccc2ccccc21)C(=O)Cc1n[nH]c(=O)[nH]1 | 0.08952

SMILES | Percent Effect [%]
CC(C)c1nc(C2CCCN2CCCc2nc3ccccc3o2)no1 (stereo not drawn) | 6.375
CC(C)c1cnc(CN2CCCC(c3ccn[nH]3)C2)o1 (stereo not drawn) | -28.34
COC(=O)c1ccc(C(=O)NCc2ccc(Br)cc2)cn1 | 0.8592
CC(C)(C)c1nc(CN2CCCC2CCc2ccccc2)no1 (stereo not drawn) | 0.152
Cc1cccc(N2CCCC3(C2)CN(S(=O)(=O)C2CC2)CCO3)c1.O=C(O)C(F)(F)F (stereo not drawn) | -4.65
O[C@@]1(CN2CCN(Cc3ccncc3)CC2)CCCN2CCCC[C@@H]21 | 17.3
CC(C)c1nsc(NC2CCOC3(CCCC3)C2)n1 (stereo not drawn) | -5.666
C=C(C)COc1cccc(C(=O)N(C)C(C)c2c(C)n[nH]c2C)c1 (stereo not drawn) | -12.59
CCN(CCSc1ccccc1)C(=O)c1cn([C@H]2CC[C@@H](N)CC2)nn1 | -3.362
COCC(=O)NCCc1nc(N(C)C)ncc1-c1ccncc1 | 144
Cn1cccc1CN1CCC2(CC1)CN(c1ncccn1)CCO2.O=C(O)C(F)(F)F | 0.2482
CC1(c2cc[nH]n2)CCN(C(=O)c2ccc(Cl)cc2)CC1 | 120.3
OC1(CN(Cc2cccnc2)C2CCCCC2)CNCCOC1 (stereo not drawn) | 96.56
CC(C)CC(=O)N1CC[C@@H]2[C@H](CC1)N(Cc1cccnc1)CCS2(=O)=O.O=C(O)C(F)(F)F.O=C(O)C(F)(F)F | 108.2
Cn1cc(CNC(=O)C2CCCN(Cc3cccc(F)c3)C2)cn1 (stereo not drawn) | -5.601
CC(=O)NC(C)(C)C(=O)Nc1ncc(Cc2ccc(C)c(F)c2)s1 | 7.127
Cc1cc(NCCCNc2cccnc2)n2nc(C)c(C)c2n1 | 88.33
CCC(C)n1cnc(S(=O)(=O)N(Cc2cccnc2)C(C)C)c1 (stereo not drawn) | 3.048
c1ccc(-c2ncc(CN3CCCCC3CCn3cccn3)cn2)nc1 (stereo not drawn) | -35.25
CN1CC2(CCN(S(=O)(=O)C3CC3)CC2)c2ccccc21.O=C(O)C(F)(F)F | -12.74
CCOC(=O)C1(Cc2cccc(OC)c2)CCN(Cc2ncc[nH]2)CC1 | -0.1816
O=C(NCC1CC1)c1cc(Br)cnc1N1CCCCC1 | 74.44
CC(OCC(F)(F)F)C(=O)Nc1ccc(-n2cncn2)nc1 (stereo not drawn) | -8.836

SMILES | Percent Effect [%]
CN(C)C1CC2(CCN(C(=O)NC3CC3)CC2)c2ccccc21.O=C(O)C(F)(F)F (stereo not drawn) | -41.61
CNC[C@H]1CC[C@H](c2cc(CN(C)C(=O)c3cnccn3)n(C)n2)CC1.Cl | 49.34
Cc1ccc(N2CCCC(NC(=O)Cc3csc(C)n3)C2=O)cc1 (stereo not drawn) | -8.265
CN(C)C(=O)CN1C[C@@H]2CC[C@H](C1)N(C/C=C/c1ccc(F)cc1)C2 | 0.7109
CC(C)(C)n1ncc2c1NC(=O)CC2c1ccc(OCC(N)=O)cc1 (stereo not drawn) | -0.952
CC(NC(=O)C1=NN(C)C(=O)CC1)c1ccc(F)cc1F (stereo not drawn) | -12.15
CCC1c2ccsc2CCN1C(=O)NCc1ccccn1 (stereo not drawn) | 11.42
Cc1[nH]c2ccccc2c1CCNC(=O)N1CCC2(C1)OCCO2 | 5.663
COc1ccc(/C=C/CN2CCN(c3nccnc3C)CC2)cc1 | 1.299
Cc1cn2c(n1)CCC(NC(=O)CCn1cncn1)C2 (stereo not drawn) | -7.204
O=C(CN1CCCC1)N1CCCC(CNS(=O)(=O)Cc2ccccc2)C1 (stereo not drawn) | 16.47
CCC(CNS(N)(=O)=O)Oc1ccccc1F (stereo not drawn) | -4.298
O=C(CN1CCCC1c1nc(-c2ccccc2)no1)N1CCOCC1 (stereo not drawn) | 6.777
CS(=O)(=O)N1CC[C@]2(O)CCN(CCCC(=O)c3ccccc3)C[C@@H]2C1 | 92.75
CN(CC(=O)NC(c1ccc(F)cc1)C(F)(F)F)S(C)(=O)=O (stereo not drawn) | -15.92
O=C(CN1CCOC(Cn2cccn2)C1)Nc1ccncc1 (stereo not drawn) | -3.889
COCCN1CCC2(CCN(CC3CC3)CC2)C1=O.O=C(O)C(F)(F)F | -9.065
CCN(CC(=O)NC(C)C)S(=O)(=O)N1CCCCC1C (stereo not drawn) | -3.982
COc1ccc(C(C)NCc2nnc(C)s2)cc1F (stereo not drawn) | -18.95
NC(=O)N1CC[C@H](O)[C@@H]1Cc1ccccc1 | 106.8
COc1ccc(OC)c(CNCc2c(C)nc3sc(C)cn23)c1 | 17.49
CCc1nccn1C1CCCN(C(=O)Cc2cn3ccsc3n2)C1 (stereo not drawn) | 106.2
